Test results published in PubChem BioAssay AID1259240 (Keith Lab, Institute of Cancer Science, University of …, 2017).
Unmarked numbers belong to inactive results. Activity calls are given as the source filed them. Rule as the data show it: active = fold change mostly below about -2 (no sharp cut-off); inactive = mostly above about -1.8.

Test: TERT promoter activity modulators, primary screen, cell-based, luciferase reporter, human (AID 1259240)
Conditions: A2780 TERT promoter luciferase reporter, 16 h; at 20 µM, fold versus average of vehicle-only wells

SMILES | fold change | outcome
Brc1ccc2c(c1)CN(Cc1ccc3c(c1)OCO3)CO2 | -1.55 | –
COc1ccc(C2=NN3C(C2)c2cc(Cl)ccc2OC3c2cccnc2)cc1 (stereo not given) | 1.37 | –
O=C(CN1C(=O)COc2ccc(S(=O)(=O)N3CCCC3)cc21)NCCCN1CCOCC1 | -1.17 | –
Cc1cc(C(=O)O)ccc1-n1c(C)cc(C=C2C(=O)c3ccccc3C2=O)c1C | -2.23 (active) | –
Cc1ccc(-c2cc(N)n(S(=O)(=O)c3cccc4nsnc34)n2)cc1 | -1.42 | –
CSCCC(C(=O)O)N1C(=O)/C(=C/c2cccnc2)SC1=S (stereo not given) | -1.77 | –
CCCN(CCC)S(=O)(=O)c1ccc2c(c1)oc(=O)n2CC(=O)OCC | -1.16 | –
Cc1nc2c3ccccc3n3c(CCCC(=O)NCc4ccccn4)nnc3n2n1 | -1.25 | –
Cn1c2ccccc2c2cnn(CC(=O)NCCc3c[nH]c4ccccc34)c(=O)c21 | 1.23 | –
CCOC(=O)C1=C(CS(=O)(=O)c2ccc(F)cc2)NC(=O)NC1c1cc(OC)ccc1OC (stereo not given) | 1.65 | –
CSc1cccc(NC(=O)C2CCN(S(=O)(=O)c3ccc4c(c3)oc(=O)n4C)CC2)c1 | -1.36 | –
COC(=O)CN1C(=O)C(O)(CC(=O)c2ccc(Br)cc2)c2ccccc21 (stereo not given) | -1.49 | –
COc1cc2c(=O)c(S(=O)(=O)c3ccccc3)cn(Cc3ccccc3F)c2cc1OC | 1.06 | –
O=C(O)Cn1cc(/C=C2/C(=O)Nc3ccccc32)c2ccccc21 | 1.41 | –
Cn1c(=O)oc2cc(S(=O)(=O)N3CCCC(C(=O)NCCN4CCCC4)C3)ccc21 (stereo not given) | 1.73 | –
O=C(CCCCn1c(=O)[nH]c2ccsc2c1=O)NCCc1c[nH]c2ccccc12 | -2.16 (active) | –
Cc1ccc(-c2cc(C(F)F)n3ncc(C(=O)Nc4cccnc4Cl)c3n2)cc1 | -1.66 | –
Cc1ccc(C)c(N2CCN(C(=O)CCCc3nnc4n5nc(C)nc5c5ccccc5n34)CC2)c1 | -1.04 | –
O=C(C1CCN(S(=O)(=O)c2cccc3cccnc23)CC1)N1CCn2c1nc1ccccc12 | 1.05 | –
CCOC(=O)c1nn(-c2ccc(C)cc2)c(=O)c2c(NC(=O)c3ccc(C)c([N+](=O)[O-])c3)scc12 | 1.24 | –

SMILES | fold change | outcome
Cc1cc(C)c2sc(-c3ccccc3)cc(=O)c2c1 | -37 (active) | –
Cc1cc(/C=C2/SC(=S)N(CC(=O)O)C2=O)c(C)n1-c1ccncc1 | -3.58 (active) | –
Cc1cccc(NC(=O)C2CCCN(S(=O)(=O)c3cnc[nH]3)C2)n1 (stereo not given) | -2.48 (active) | –
Clc1ccc(CNc2ncnc3nc[nH]c23)cc1 | 2.09 (active) | –
Oc1oc(-c2ccccc2)nc1C=Nc1ccc(Cl)c2cccnc12 | – | inactive
Cc1c(NC(=O)c2cc(C3CC3)on2)c(=O)n(-c2ccccc2)n1C | -1.33 | –
NC(=O)c1c(NC(=O)CN2C(=O)c3ccccc3S2(=O)=O)sc2c1CCCC2 | 1.23 | –
CCn1c(SCC(=O)N2CCCc3ccccc32)nnc1-c1c[nH]c2ccccc12 | – | inactive
CCCN1C(=O)C2(/C(=C(/O)c3ccc(C)cc3)C(=O)C(=O)N2CCOC)c2ccccc21 (stereo not given) | 1.26 | –
O=c1nc2s/c(=C\c3ccco3)c(=O)n2nc1Cc1ccc(Cl)cc1 | -1.46 | –
CC1CCN(S(=O)(=O)c2ccc3c(c2)N(CC(=O)N2CCOCC2)C(=O)CO3)CC1 | 1.44 | –
CCOC(=O)C1CCCN(c2c(N3CCC(C(N)=O)CC3)c(=O)c2=O)C1 (stereo not given) | -1.23 | –
COc1cc2c(c(OC)c1)C(c1cccc3ccccc13)CC(=O)N2 (stereo not given) | -1.05 | –
Cc1cc(C)n(-c2nc3ccccc3n3cnnc23)n1 | -1.18 | –
Cc1nc2sc3c(NC4CCCCC4)ncnc3c2c2c1COC(C)(C)C2 | -1.55 | –
COc1ccccc1/C=C/C=c1\sc2nc(-c3ccco3)nn2c1=O | 1.41 | –
O=C1C2C(c3cccs3)NC(Cc3ccccc3)(C(=O)O)C2C(=O)N1c1ccc(F)cc1 (stereo not given) | -1.06 | –
CC(C)Oc1ccc(-c2cc(C(F)(F)F)n3ncc(C#N)c3n2)cc1 | -2.17 (active) | –
CC1CCCC(C)N1C(=O)CN1C(=O)COc2ccc(S(=O)(=O)N3CCCCCC3)cc21 (stereo not given) | -1.25 | –
CCOC(=O)C1CCN(c2c(NCCCN3CCCCCC3)c(=O)c2=O)CC1 | -1.3 | –
